Bioassay records as filed in PubChem.
Compounds with a hit are over-represented: about 8.1% of the library has one in this group of screens.
KB-V1 cytotox: kills drug-selected multidrug resistant KB-V1 cells. Potency, µM (highest dose often 46.1 µM), most hits filed as cytotoxic. KB-V1 MDR cells viability, CellTiter-Glo, 72 h. 3.4% of 400,000 active; note: nearly all actives have a fitted effect of over 60% in size
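Following 72 h at 37 degrees C with compound, KB-V1 cell viability was read by CellTiter-Glo luminescence, medium being phenol-red-free DMEM plus 10% FBS; concentration-response parameters came from normalized, curve-fitted qHTS data.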
MCF10A rereplic: DNA re-replication induction in MCF 10a cells. Potency, µM (series often up to 46.1 µM), hits mostly activators. 2.9% of 350,000 active. AID 624296. MCF 10A DNA re-replication, Hoechst nuclear intensity, 48 h; note: nearly all actives have a fitted effect of over 50% in size
SW480 rereplic: induces DNA re-replication in SW480 colon adenocarcinoma cells; SW480 DNA re-replication, Hoechst DNA content imaging, 48 h; Potency, µM (top dose mostly 46.1 µM), usual class: activators; 1.8% of 340,000 active; note: nearly all actives have a fitted effect of over 55% in size
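SW480 cells exposed to compounds for 48 hr at 37 C, 5% CO2, then Hoechst-stained 40 min. Nuclear DNA content imaged by fluorescence scanning (405 nm excitation, 500-530 nm emission); re-replication scored as increased high-intensity nuclei.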
ELG1 repair inh: ELG1-dependent DNA repair inhibition. Potency, µM (highest dose often 46.1 µM), most hits filed as inhibitors. HEK293T ELG1-luciferase reporter, luminescence, 16 h; DNA damage induced by 5-fluorouridine. 2.3% of 330,000 active; note: nearly all actives have a fitted effect of over 55% in size
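Reporter activity after DNA damage by 5-fluorouridine is monitored. Compound-treated cells incubate 16 hr at 37 °C, then ONE-Glo is added for 30 min before luminescence reading.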
KB-3-1 cytotox: KB-3-1 parental cell cytotoxicity; Potency, µM (series often up to 46.1 µM), most hits filed as cytotoxic; 1.4% of 400,000 active; KB-3-1 viability, CellTiter-Glo ATP luminescence, 72 h; AID 1347075; note: nearly all actives have a fitted effect of over 60% in size
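Viability of parental KB-3-1 cells, measured by CellTiter-Glo luminescence, followed a 72 h incubation at 37 °C with pinned compounds in phenol-red-free DMEM containing 10% FBS.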
A number is an active result; – = inactive; ? = inconclusive; · = not tested or not shown; ! = not confirmed by another sample. Calls come from the whole dose curve; as a rule, active = well fitted curve in the direction sought with a large enough effect; inconclusive = small, poorly fitted or top-dose-only effect, or another doubt; inactive = no such curve, though single readings can be large; an effect the other way counts as inactive or inconclusive.

SMILES	KB-V1 cytotox	MCF10A rereplic	SW480 rereplic	ELG1 repair inh	KB-3-1 cytotox
COc1ccc(CCNC(=O)Cc2c(C)c3ccc(O)c(C)c3oc2=O)cc1OC	–	·	·	·	–
CCOC(=O)c1c(NC(=O)CSc2nnc(-c3ccccc3)o2)sc(C(C)=O)c1C	?	–	–	?	–
CC[N+]1(C)CCC(O)(/C=C/c2ccccc2)C(C(=O)/C=C/c2ccccc2)C1 (stereo not given)	?	?	20.6µM	·	?
C=Cc1ccc(Cn2c(C)c(C(=O)NCc3cccc(C)c3)sc2=O)cc1	?	·	·	·	–
O=C(CSc1nc2ccccc2n1CC(=O)Nc1ccc(F)cc1F)Nc1ccc(F)cc1	–	·	·	·	–
CCCCCCCCCCOC(=O)Cn1c(COc2ccc(OC)cc2)[n+](C)c2ccccc21	–	6.51µM!	?	?	20.6µM!
CNS(=O)(=O)c1cn(CC(=O)N2CCN(c3cccc(Cl)c3)CC2)cc1S(=O)(=O)NC	–	·	·	·	–
COC(CNC(=O)C1CCN(C(=O)c2cc3oc(C)cc3n2Cc2c(F)cccc2Cl)CC1)OC	8.2µM	–	–	?	?
O=C1[C@H](Cc2ccccc2)NCCCC[C@@H](c2ccc(Cl)cc2)N1Cc1ccc(Cl)cc1	?	?	?	·	12µM!
COc1ccccc1N(CC(O)COc1ccc(C)cc1)S(=O)(=O)c1ccccc1 (stereo not given)	?	?	–	?	–
Cc1ccc(NC(=O)Nc2cccc([N+](=O)[O-])c2)cc1F	16µM	?	–	?	?
O=c1cc(-c2ccccc2)nc2cc(-c3ccco3)[nH]n12	–	–	–	–	–
N=c1sccn1CC(=O)Nc1cc(S(=O)(=O)N2CCCC2)ccc1Cl	–	–	–	–	–
COc1cccc(C(=O)Nc2cccc(-c3nnc(-c4ccco4)o3)c2)c1	?	?	–	23µM	?
COc1ccc2oc(=O)c(-c3nnc(NCc4ccco4)s3)cc2c1	?	7.3µM	8.9µM	?	?
O=C(CSc1nnc(-c2ccco2)n1Cc1ccco1)NCc1ccccc1	–	–	–	–	–
CCOC(=O)N1CCC(Nc2c(N3CCN(c4cccc(C(F)(F)F)c4)CC3)c(=O)c2=O)CC1	–	–	–	18µM	–
C(=Nc1cccnc1)c1ccnc2ccccc12	–	·	·	·	–
COc1ccc(-c2ccc(-c3cc(=O)oc4cc(OC)c(OC)c(OC)c34)cc2)cc1OC	?	?	?	10µM	–
CCc1ccc(C2Sc3ccccc3NC3=C2C(=O)c2ccccc23)cc1 (stereo not given)	?	·	·	·	–
CCN1CCC(N(Cc2ccc(F)cc2)C(=O)Nc2cc(Cl)ccc2C(=O)OC)CC1	–	·	·	·	–
COc1ccc(CNC(=O)C2CCN(c3nc4ccccc4[nH]3)CC2)c(OC)c1	–	·	·	·	–
CC(C)CCNC(=O)c1ccccc1SCC(=O)NC1CCCCCCC1	5.8µM	–	–	?	–
Clc1nssc1=Nc1ccccc1	–	–	–	?	–
CCCn1c(SCC(=O)Nc2ccccc2N2CCCCC2)nc2c1c(=O)n(C)c(=O)n2C	?	–	–	7.31µM	–
SMILES	KB-V1 cytotox	MCF10A rereplic	SW480 rereplic	ELG1 repair inh	KB-3-1 cytotox
CCC(OC(=O)c1ccco1)C(=O)NC1CCCC1 (stereo not given)	–	–	–	–	–
COc1ccc(C)cc1NC(=O)c1nnn(Cc2cccc(C(F)(F)F)c2)c1N	–	2.06µM	–	–	?
COc1ccc(OC)c2[nH]c(C(=O)N/N=C/c3ccccc3O)cc12	–	?	?	?	?
CCc1ccc(NC(=O)c2ccc3c(O)c(S(=O)(=O)c4ccccc4)c(=O)[nH]c3c2)cc1	–	·	·	·	–
O=C(Nc1ccc(Cl)cc1Cl)[C@@H]1CC=C[C@@H]2CCN(C3CCCCC3)C(=O)[C@@H]21	–	·	·	·	–
CN(CCOc1ccc(Cl)cc1)C(=O)CN1C(=O)NC2(CCCCC2)C1=O	?	–	–	–	–
N#C/C(=N\Nc1cccc(C(F)(F)F)c1)C(=O)c1ccsc1	3.26µM	?	–	?	16.4µM
COC(=O)C(NNc1ccccc1C)(NC(=O)c1ccc(F)cc1)C(F)(F)F (stereo not given)	–	–	–	–	–
O=C(Nc1ccc(Cl)cn1)c1ccccc1[N+](=O)[O-]	?	?	15µM	–	?
CCCCCCCC(=O)N/N=C/c1ccc(Br)cc1	–	7.3µM	–	–	–
